Reference: PubChem BioAssay (NCI)
Where “and” joins values, the source holds several entries; their conditions need not be identical. Equal values may be shown once. About 79,000 compounds went through this panel and 15% of them were active in at least one assay; those are over-represented in the sample as a whole. The source holds several records for some structures; these can differ, active in one and inactive in another. Calls of active or inactive are those of the source. Cut-off read from the data, not from the text of the source: active = growth inhibition above about 70%; inactive = the rest.

Columns and labels:
[1] = NCI Yeast Anticancer Drug Screen. Data for the rad50 strain (AID 155);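 note: 0% = growth of vehicle-only cultures of the same strain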; settings: S. cerevisiae rad50 strain growth inhibition, stronger effect = higher value
How it was run: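 Vehicle-treated cultures provide the reference for the growth inhibition reported for compound-exposed, repair-deficient yeast.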

[2] = NCI Yeast Anticancer Drug Screen. Data for the mec2-1 strain (AID 157); settings: S. cerevisiae mec2-1 strain, stronger effect = higher value
How it was run: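 Strain: mec2-1 (DNA repair/cell cycle alteration). Compound exposure, then growth measured; inhibition expressed relative to vehicle.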

[3] = NCI Yeast Anticancer Drug Screen. Data for the sgs1 mgt1 strain (AID 161);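 note: 0% = growth of cultures given vehicle only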; settings: S. cerevisiae sgs1 mgt1 strain, stronger effect = higher value
How it was run: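 Test agents were incubated with a DNA-repair-mutant yeast strain. Growth was then read and compared against vehicle-treated controls.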

[4] = NCI Yeast Anticancer Drug Screen. Data for the cln2 rad14 strain (AID 165);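 note: 0% = growth equal to vehicle treated cultures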; settings: S. cerevisiae cln2 rad14 strain, stronger effect = higher value
How it was run: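 Compounds are applied to the cln2 rad14 yeast strain, and growth is then compared with that of vehicle-treated cultures to give inhibition.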

[5] = NCI Yeast Anticancer Drug Screen. Data for the bub3 strain (AID 167); settings: S. cerevisiae bub3 mutant strain, stronger effect = higher value
How it was run: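 Mutant yeast screening strain plus compound; vehicle-treated cultures serve as the 0% inhibition reference.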

[6] = NCI Yeast Anticancer Drug Screen. Data for the mlh1 rad18 strain (AID 175); settings: S. cerevisiae mlh1 rad18 strain growth inhibition, stronger effect = higher value
How it was run: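 Read-out is yeast growth inhibition, calculated against vehicle-only controls. The compound was applied to a strain engineered with DNA damage repair alterations.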

[7] = NCI Yeast Anticancer Drug Screen. Data for the wt2 strain (AID 169); settings: S. cerevisiae wt2 strain growth inhibition, stronger effect = higher value
How it was run: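 This strain belongs to a panel of yeast strains with defined genetic alterations in DNA damage repair or cell cycle control. Compounds are applied, and growth inhibition is measured against vehicle-treated cultures.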

[8] = NCI Yeast Anticancer Drug Screen. Data for the wt1 strain (AID 149);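 note: 0% = growth of vehicle-treated wt1 cultures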; settings: S. cerevisiae wt1 strain (SPY 50644) growth inhibition, stronger effect = higher value
How it was run: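 Each compound is tested on wt1 yeast and the loss of growth versus vehicle gives the inhibition value.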

[9] = NCI Yeast Anticancer Drug Screen. Data for the mgt1 strain (AID 153); settings: S. cerevisiae mgt1 mutant growth inhibition, stronger effect = higher value
How it was run: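 Strain: mgt1 yeast, one of a set carrying defined DNA damage repair or cell cycle control alterations. Compound-treated growth compared with vehicle.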

[10] = NCI Yeast Anticancer Drug Screen. Data for the rad14 strain (AID 159);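 note: 0% = growth of vehicle-treated control cultures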; settings: S. cerevisiae rad14 strain growth inhibition, stronger effect = higher value
How it was run: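 Inhibition of growth is reported for a repair-deficient yeast mutant following compound treatment, calculated relative to cultures that received vehicle.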

[11] = NCI Yeast Anticancer Drug Screen. Data for the CLN2oe strain (AID 163);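 note: 0% = growth of vehicle-only control cultures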; settings: S. cerevisiae CLN2oe strain, stronger effect = higher value
How it was run: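 Growth of a genetically modified yeast strain is measured after compound exposure and compared with cultures given vehicle alone.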

[12] = NCI Yeast Anticancer Drug Screen. Data for the mlh1 strain (AID 171);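 note: 0% = growth of vehicle-treated control cultures of the same strain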; settings: S. cerevisiae mlh1 strain growth inhibition, stronger effect = higher value
How it was run: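 Growth of the mutant yeast strain after compound exposure, expressed as inhibition relative to vehicle-only controls.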

[13] = NCI Yeast Anticancer Drug Screen. Data for the sgs1 strain (AID 173);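 note: 0% = growth of vehicle-only control cultures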; settings: S. cerevisiae sgs1 mutant, stronger effect = higher value
How it was run: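 Growth of a yeast strain bearing a defined genetic alteration is measured after compound treatment. Inhibition is expressed relative to vehicle-only controls.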

[14] = at 5.0 µM (retest, dose inferred, filed as 0.5)
[15] = at 50.0 µM (retest, dose inferred, filed as 5.0)

Measured: growth inhibition

[Pt].c1ccc(P(CCP(c2ccccc2)c2ccccc2)CCP(c2ccccc2)c2ccccc2)cc1
inactive: [1]; at 1.2 µM -13% | [1]; at 3.7 µM 11% | [1]; [14] 22% | [1]; at 11.0 µM 23% | [2]; at 1.2 µM -27% | [2]; at 3.7 µM -14% | [2]; [14] -3% | [2]; at 11.0 µM 6% | [3]; [14] 8% | [4]; [14] 43% | [5]; at 1.2 µM 8% | [5]; at 3.7 µM 4% | [5]; [14] 4% | [5]; at 11.0 µM 26% | [6]; [14] 16%
active: [1]; at 33.0 µM 94% | [1]; [15] 90% | [1]; at 50.0 µM 79% | [1]; at 100.0 µM 93% | [2]; at 33.0 µM 94% | [2]; [15] 94% | [2]; at 50.0 µM 85.2% | [2]; at 100.0 µM 94% | [3]; [15] 90% | [3]; at 50.0 µM 82% | [4]; [15] 91% | [4]; at 50.0 µM 79.2% | [5]; at 33.0 µM 96% | [5]; [15] 91% | [5]; at 50.0 µM 75.7% | [5]; at 100.0 µM 95% | [6]; [15] 92% | [6]; at 50.0 µM 75.8%

CCC[CH2][Pb]([Cl])([CH2]CCC)[CH2]CCC
active: [1]; [14] 99% | [1]; [15] 98% | [1]; at 50.0 µM 88% | [2]; [14] 100% | [2]; [15] 99% | [2]; at 50.0 µM 92% | [3]; [14] 100% | [3]; [15] 99% | [3]; at 50.0 µM 92.2% | [4]; [14] 98% | [4]; [15] 98% | [4]; at 50.0 µM 91.2% | [5]; [14] 100% | [5]; [15] 98% | [5]; at 50.0 µM 89.9% | [6]; [14] 99% | [6]; [15] 98%

Cc1cc(N=Nc2ccccc2C)ccc1N
38% (inactive) and 97% (active): [6]; [15]
52% (inactive) and 99% (active): [2]; [15]
44% (inactive) and 96% (active): [1]; [15]
inactive: [1]; [14] 34% and 23% | [2]; [14] 46% and 23% | [3]; [14] -4% and 31% | [4]; [14] 41% and 20% | [5]; [14] 12% and 41% | [7]; at 1.2 µM 2% | [7]; at 3.7 µM -7% | [7]; at 11.0 µM 4% | [6]; [14] 32% and 35%
active: [1]; at 50.0 µM 91.4% and 88.5% | [2]; at 50.0 µM 93% and 91.7% | [3]; [15] 99% and 96% | [3]; at 50.0 µM 93.5% and 89.3% | [4]; [15] 98% and 96% | [4]; at 50.0 µM 91.1% and 91.5% | [5]; [15] 97% and 99% | [5]; at 50.0 µM 91.5% and 90% | [7]; at 33.0 µM 96% | [7]; at 100.0 µM 99% | [6]; at 50.0 µM 90.8% and 91.9%

O=C1OC2C(O1)C1(Cl)C(Cl)=C(Cl)C2(Cl)C1(Cl)Cl (centres undefined)
active: [1]; at 50.0 µM 85.2% | [2]; [15] 90% | [2]; at 50.0 µM 87.8% | [3]; [15] 74% | [3]; at 50.0 µM 87.2% | [4]; at 50.0 µM 78.5% | [5]; [15] 75% | [5]; at 50.0 µM 98% | [6]; [15] 90% | [6]; at 50.0 µM 74.2%
inactive: [8]; at 1.2 µM -4% | [8]; at 3.7 µM -3% | [8]; at 11.0 µM -3% | [8]; at 33.0 µM -7% | [8]; at 100.0 µM -7% | [9]; at 1.2 µM -4% | [9]; at 3.7 µM -3% | [9]; at 11.0 µM -3% | [9]; at 33.0 µM -6% | [9]; at 100.0 µM -3% | [1]; at 1.2 µM -2% | [1]; at 3.7 µM -3% | [1]; [14] 2% | [1]; at 11.0 µM -2% | [1]; at 33.0 µM -3% | [1]; [15] 41% | [1]; at 100.0 µM -1% | [2]; at 1.2 µM -4% | [2]; at 3.7 µM -4% | [2]; [14] 3% | [2]; at 11.0 µM -3% | [2]; at 33.0 µM -3% | [2]; at 100.0 µM -3% | [10]; at 1.2 µM -4% | [10]; at 3.7 µM -6% | [10]; at 11.0 µM -3% | [10]; at 33.0 µM -7% | [10]; at 100.0 µM -1% | [3]; [14] 3% | [11]; at 1.2 µM -4% | [11]; at 3.7 µM -5% | [11]; at 11.0 µM -6% | [11]; at 33.0 µM -12% | [11]; at 100.0 µM -7% | [4]; [14] 1% | [4]; [15] 61% | [5]; at 1.2 µM -6% | [5]; at 3.7 µM -4% | [5]; [14] 0% | [5]; at 11.0 µM -9% | [5]; at 33.0 µM -10% | [5]; at 100.0 µM -19% | [7]; at 1.2 µM -13% | [7]; at 3.7 µM -5% | [7]; at 11.0 µM -6% | [7]; at 33.0 µM -7% | [7]; at 100.0 µM -7% | [12]; at 1.2 µM -1% | [12]; at 3.7 µM 0% | [12]; at 11.0 µM 2% | [12]; at 33.0 µM 1% | [12]; at 100.0 µM 2% | [13]; at 1.2 µM -1% | [13]; at 3.7 µM 0% | [13]; at 11.0 µM 0% | [13]; at 33.0 µM 0% | [13]; at 100.0 µM 1% | [6]; [14] 7%

CNC(Cc1ccccc1)c1ccc(OC)c(OC)c1 (centres undefined)
active: [1]; [15] 95% | [2]; [14] 79% | [2]; [15] 97% | [6]; [15] 98%
inactive: [1]; [14] 69% | [1]; at 50.0 µM -2.25% | [2]; at 50.0 µM 4.05% | [3]; [14] -31% | [3]; [15] 14% | [3]; at 50.0 µM 18.7% | [4]; [14] 18% | [4]; [15] 13% | [4]; at 50.0 µM -15.6% | [5]; [14] 21% | [5]; [15] 28% | [5]; at 50.0 µM 14.3% | [7]; at 1.2 µM -20% | [7]; at 3.7 µM -14% | [7]; at 11.0 µM -26% | [7]; at 33.0 µM -13% | [7]; at 100.0 µM -25% | [6]; [14] 57% | [6]; at 50.0 µM 7.3%
